Source: PubChem
A selection: hits, their analogues and other compounds. The true share with any hit is near 1.3%.
PGC1a acetyl inh: modulators of PGC1a acetylation; hit rate 0.17% among 350,000; U2OS PGC1a acetylation, AlphaScreen anti-acetyl-lysine; with virally co-expressed GCN5 acetyltransferase; inhibition, % at 15.6 µM; AID 651687;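 active = every replicate shows inhibition of at least 40%; inconclusive = mean inhibition at least 40% but some replicate below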;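 also: 0% = neutral control wells and 100% = positive control wells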
C2C12 statin: protects C2C12 myotubes from simvastatin toxicity; hit rate 0.78% among 330,000; ATP luminescence, 48 h; scaled: DMSO 0, geranylgeraniol control 100; AID 602340; rescue of ATP level, % at 7.49 µM;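 active = mean ATP rescue above about 67%, or every replicate alone reaching that limit, limit read from the data, passing the limit was not always enough; inconclusive = no clear call, values can overlap the other calls; inactive = mean under the limit and some replicate under it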;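 also: myotubes were challenged with 10 µM simvastatin during compound exposure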
AI-2 QS modul: modulates the Vibrio harveyi AI-2 quorum sensing system. hit rate 0.4% among 300,000. Vibrio harveyi JMH597 AI-2 luminescence/OD600 ratio, 9 h; active compounds read low; strain lacks LuxN and CqsS sensors; 0 = neutral-control median. AID 2094. activity change, % at 7.5 µM; in the data active = activity change below about -75%, passing the limit was not always enough; inconclusive = no clear call, values can overlap the other calls;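 also: luminescence divided by OD600 gain over 9 h not by final OD600 alone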
HIF activator: HIF pathway transcriptional activation; U2OS HRE-luciferase reporter, luminescence; normalized: DMSO 0%, desferrioxamine 100%; activation, % at 7.5 µM (by protocol); hit rate 0.32% among 300,000; AID 1910;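 active = mean activation of at least 10% of the iron chelator positive control signal, with at least half of replicates also reaching 10%; inconclusive = mean and replicate majority disagree about reaching 10%; inactive = mean and most replicates under 10%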
Rce1 inhib: blocks yeast Ras-converting enzyme; Q03530; yeast membranes, quenched prenylated peptide cleavage fluorescence; calls only; hit rate 0.27% among 290,000; AID 2563;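 active = fall in fluorescence gain of 50% or more versus controls, with final raw signal at or below 3038400; inconclusive = same 50% fall but final raw signal above 3038400; inactive = fall in fluorescence gain under 50%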;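 also: plate controls were neutral control wells for no effect and wells lacking membranes for full effect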
Target sequence (Q03530 whole entry, looked up): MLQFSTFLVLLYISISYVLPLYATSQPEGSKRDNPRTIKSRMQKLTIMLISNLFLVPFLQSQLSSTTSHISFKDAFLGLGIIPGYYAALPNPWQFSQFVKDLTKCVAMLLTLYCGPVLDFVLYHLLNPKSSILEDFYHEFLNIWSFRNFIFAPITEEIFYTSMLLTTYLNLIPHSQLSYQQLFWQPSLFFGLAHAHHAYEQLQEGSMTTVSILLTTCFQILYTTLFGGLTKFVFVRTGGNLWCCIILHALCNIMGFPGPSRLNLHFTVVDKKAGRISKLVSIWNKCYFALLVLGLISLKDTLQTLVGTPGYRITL
JMH597 growth rt: retest Vibrio harveyi JMH597 growth inhibition | shares compounds with AI-2 QS modul | hit rate 1% among 750 | OD600 absorbance, 9 h; lacks LuxN and CqsS sensors | growth inhibition, % at 7.5 µM;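 active = every replicate shows growth inhibition above 50%; inconclusive = at least half, but not all, replicates pass that cutoff; inactive = fewer than half of replicates pass it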
BB721 const-QS lum: retest counter-screen: BB721 constitutive quorum sensing luminescence decrease; shares compounds with AI-2 QS modul; Vibrio harveyi BB721 luminescence, 9 h; inhibition, % at 7.5 µM; hit rate 95% among 750; AID 2727;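 active = inhibition above about 80% in every replicate, not just on average, limit read from the data; inconclusive = at least half of replicates past the limit, but not all; inactive = fewer than half of replicates past the limit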
BB721 growth: retest Vibrio harveyi BB721 growth inhibition; shares compounds with AI-2 QS modul; OD600 absorbance, 9 h; growth inhibition, % at 7.5 µM; hit rate 3% among 750;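 active = every replicate shows growth inhibition above 50%; inconclusive = at least half but not all replicates above 50% inhibition; inactive = under half of replicates above 50% inhibition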
JMH597 AI-2 mod: Vibrio harveyi AI-2 signaling luminescence modulation – JMH597 strain, confirmation | Vibrio harveyi JMH597 AI-2 quorum sensing luminescence, 9 h; luxN and CqsS knockout, AI-2 only | inhibition, % at 7.5 µM | hit rate 97% among 750 | shares compounds with AI-2 QS modul;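 active = every replicate shows more than 75% inhibition of signal versus neutral control wells; inconclusive = half to three quarters of replicates exceed 75% inhibition; inactive = fewer than half of replicates exceed 75% inhibition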
* = called active by the depositor; i = inactive; ? = inconclusive; . = not tested or not shown.

SMILES	PGC1a acetyl inh	C2C12 statin	AI-2 QS modul	HIF activator	Rce1 inhib	JMH597 growth rt	BB721 const-QS lum	BB721 growth	JMH597 AI-2 mod
O=C(Nc1ccc(S(=O)(=O)N2CCCC2)cc1)Nc1ccc(F)cc1F	9.2	-22.3	-95.6*	0.0	i	1.6	98.1*	1.5	99.2*
CO[C@@H]1CN(C)C(=O)c2cc(NC(=O)C3CC3)ccc2OC[C@H](C)N(Cc2nccs2)C[C@@H]1C	9.9	-3.3	.	.	.	.	.	.	.
O=C(NCc1ccc2c(c1)OCO2)Nc1cccc(Cl)c1	.	32.4	-91.5*	2.1	i	20.3	98.9*	32.8	98.6*
CC(Oc1ccccc1)C(=O)Nc1ccc(S(=O)(=O)NCC2CCCO2)cc1 (configuration not stated)	-18.4	6.4	?	-0.2	i	29.0	97.2*	-18.0	99.6*
CCc1nnc(N/N=C/c2cccs2)n1N	5.5	3.8	31.9	-3.8	i	.	.	.	.
O=C(Cc1ccc(Cl)cc1)N/N=C/c1ccc(O)c(O)c1	-2.2	4.3	.	.	.	.	.	.	.
O=C(COc1ccc(Br)cc1)Nc1ccc(S(=O)(=O)Nc2ccccn2)cc1	3.4	.	-86.7*	-0.5	i	11.6	94.3*	-21.4	98.3*
COc1cccc(C#Cc2ccc3c(c2)[C@H]2[C@H](CCN2S(=O)(=O)c2cccc(OC)c2)[C@H](CO)N3)c1	-1.1	.	.	.	.	.	.	.	.
COC(=O)c1cccc(NC(=O)Cn2cnc3ccccc3c2=O)c1	2.5	7.3	-94.0*	-0.1	i	12.1	98.9*	1.0	99.4*
O=C(NCC1(c2ccccc2)CCCC1)c1ccc(Br)cc1	.	.	15.8	-0.3	i	.	.	.	.
C[C@@H]1CN([C@H](C)CO)C(=O)CCCn2cc(nn2)CO[C@@H]1CN(C)C(=O)Nc1ccccc1C(F)(F)F	6.4	-3.7	.	.	.	.	.	.	.
O=C(c1cccnc1)N1CCCCN2[C@H](C1)[C@H](c1ccc(C#Cc3ccccc3)cc1)[C@@H]2CO	2.9	.	.	.	.	.	.	.	.
O=C(C[C@@H]1C=C[C@@H](NC(=O)NC2CCCCC2)[C@@H](CO)O1)NCc1ccc(Cl)cc1	-4.9	5.1	.	.	.	.	.	.	.
C(=C\c1ccccc1)/CSc1nnc(-c2cccnc2)o1	7.7	.	-89.4*	0.5	i	18.7	95.3*	-0.9	97.5*
c1cncc(-c2nnc(SCc3cccc4ccccc34)o2)c1	-0.7	-3.2	-95.6*	-0.3	i	4.8	98.6*	0.5	99.1*
O=C(NC[C@@H]1N[C@@H](CO)[C@H]1c1ccc(-c2ccccc2F)cc1)c1ccccc1	-5.5	-14.5	.	.	.	.	.	.	.
COc1ccc(NC(=O)N(C)C[C@@H]2Oc3c(NC(=O)Nc4ccc(F)cc4)cccc3C(=O)N([C@@H](C)CO)C[C@H]2C)cc1	-0.1	24.1	.	.	.	.	.	.	.
Nc1ccccc1S(=O)(=O)NCCCCc1ccccc1	-1.4	-1.4	-88.5*	0.2	i	-3.7	95.1*	5.1	95.7*
CCc1ccc(CCC(=O)Nc2ccc(C(C)=O)cc2)o1	3.5	3.4	-94.0*	-0.6	i	7.7	98.4*	-14.8	99.2*
CCOc1ccc(NS(=O)(=O)c2ccc(N)cc2)cc1	9.0	.	?	0.6	i	34.2	98.6*	1.6	99.8*
CCCn1c(=S)[nH]c2cc(C(=O)N3CCc4ccccc43)ccc2c1=O	-5.4	-3.4	?	-0.2	i	-4.3	84.8*	-10.5	88.7*
C[C@H](CO)N1C[C@H](C)[C@H](CN(C)C(=O)Nc2ccc(F)cc2)Oc2c(NC(=O)Nc3cccc4ccccc34)cccc2C1=O	2.2	-49.4	.	.	.	.	.	.	.
CC1CCN(C(=O)c2cc(-c3ccccc3O)on2)CC1	-4.5	0.5	-84.0*	3.2	i	-4.7	95.3*	12.4	96.5*
O=C(CCl)NC1CCCc2ccccc21 (configuration not stated)	-4.0	.	12.0	-1.1	i	.	.	.	.
O=C(CCC1CCCCC1)Nc1ccccc1O	-7.5	10.0	-85.0*	6.0	i	23.7	93.6*	23.5	93.8*
SMILES	PGC1a acetyl inh	C2C12 statin	AI-2 QS modul	HIF activator	Rce1 inhib	JMH597 growth rt	BB721 const-QS lum	BB721 growth	JMH597 AI-2 mod
C[C@@H]1CN([C@H](C)CO)C(=O)Cc2cc(NC(=O)Cc3ccccc3)ccc2O[C@@H]1CN(C)Cc1ccc2c(c1)OCO2	-13.2	62.3	.	.	.	.	.	.	.
Cc1nnc(SC(C)C(=O)Nc2ncc(Cl)cc2Cl)n1Cc1ccccc1 (configuration not stated)	22.7	.	11.5	-0.2	i	.	.	.	.
C[C@@H]1CN([C@H](C)CO)C(=O)c2cc(-c3ccc(C#N)cc3)cnc2O[C@@H]1CN(C)Cc1ccccn1	7.3	21.9	.	.	.	.	.	.	.
CCCCCC(=O)NC(=S)Nc1cccc(C(C)=O)c1	-1.8	-6.6	-95.0*	0.1	.	-14.1	95.3*	19.3	95.6*
Cc1noc(C)c1S(=O)(=O)N(C)C[C@@H]1Oc2ccc(NC(=O)Nc3ccc(C(F)(F)F)cc3)cc2CC(=O)N([C@H](C)CO)C[C@H]1C	5.5	-3.4	.	.	.	.	.	.	.
CCC(=O)N1CC2(C1)CN(C(=O)c1cnccn1)[C@@H](CO)c1c2c2ccc(OC)cc2n1C	11.9	.	.	.	.	.	.	.	.
CN1CCN(S(=O)(=O)c2ccc(Oc3ccc(Br)cc3F)nc2)CC1	.	3.0	-83.9*	-0.6	i	6.0	81.6*	-29.5	98.7*
Cc1cc(C(=O)N2CCCC(N3CCN(c4cccc(C(F)(F)F)c4)CC3)C2)no1 (configuration not stated)	.	0.5	13.0	-0.2	i	.	.	.	.
C[C@@H]1CN([C@H](C)CO)C(=O)Cc2cc(NS(=O)(=O)c3cn(C)cn3)ccc2O[C@@H]1CN(C)S(C)(=O)=O	1.8	23.4	.	.	.	.	.	.	.
CC1CCN(C(=O)c2cc(-c3ccco3)on2)CC1	.	6.1	21.5	1.3	i	.	.	.	.
COc1cccc(Nc2c([N+](=O)[O-])cncc2[N+](=O)[O-])c1	-17.0	8.1	2.9	-8.3	i	.	.	.	.
COCC(=O)Nc1ccc2c(c1)OC[C@H](C)N(C(=O)C1CCCC1)C[C@@H](C)[C@@H](OC)CN(C)C2=O	-0.6	-7.4	.	.	.	.	.	.	.
CN(C)S(=O)(=O)c1ccc(C(=O)OCn2nnc3ccccc3c2=O)cc1	-10.0	0.3	-89.2*	-0.3	i	28.0	95.7*	37.1	97.0*
O=C(CCN1C(=O)CSC1=O)Nc1ccc(Br)cc1	8.2	7.9	-79.5*	-0.1	i	13.2	13.0	9.2	9.0
CCCc1nnc(NC(=O)Cn2cnc3ccccc3c2=O)s1	-4.4	17.6	-85.7*	-0.1	i	14.5	95.5*	14.6	96.5*
O=S(=O)(c1ccccc1)c1ccc(NCc2ccco2)cc1	4.2	-6.3	-93.8*	-0.5	i	6.8	51.9	-38.0	97.6*
Fc1ccc(CSc2nnc(-c3cccnc3)o2)cc1	.	.	-93.2*	1.9	i	19.2	98.2*	4.6	98.5*
